# What was measured:
# Details in all cases: concentration: 1 μM, replicates: in singlicate; n = 1
# SGK = test system: SGK
# SIK2 = test system: SIK2
# SIK = test system: SIK
# SLK = test system: SLK
# SNARK = test system: T1, SNARK
# T1 construct: gene NUAK2
# SNRK = test system: SNRK
# SRC = test system: SRC
# SRMS = test system: SRMS
# SRPK1 = test system: SRPK1
# SRPK2 = test system: SRPK2
# SRPK3 = test system: SRPK3
# STK16 = test system: STK16
# STK33 = test system: STK33
# STK35 = test system: STK35
# STK36 = test system: STK36
# STK39 = test system: STK39
# SYK = test system: SYK
# SgK110 = test system: SgK110
# TAK1 = test system: T2, TAK1
# T2 construct: gene MAP3K7
# TAOK1 = test system: TAOK1
# 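Also: KINOMEscan kinase panel screen.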
Compound,%Inh (SGK),%Inh (SIK2),%Inh (SIK),%Inh (SLK),%Inh (SNARK),%Inh (SNRK),%Inh (SRC),%Inh (SRMS),%Inh (SRPK1),%Inh (SRPK2),%Inh (SRPK3),%Inh (STK16),%Inh (STK33),%Inh (STK35),%Inh (STK36),%Inh (STK39),%Inh (SYK),%Inh (SgK110),%Inh (TAK1),%Inh (TAOK1)
COc1cc2c(cc1OCCN1CCN(C)CC1)ncc1c3ccc(C#N)cc3[nH]c21,78%,88%,17%,34%,97.1%,27%,0%,0%,7%,0%,0%,10%,25%,0%,0%,11%,8%,0%,90.6%,0%
c1ccc(-c2n[nH]cc2-c2ccnc3ccccc23)nc1 [GW271431],0%,9%,8%,16%,0%,0%,7%,0%,25%,0%,0%,18%,8%,19%,0%,0%,44%,0%,50%,0%
Cc1c2ccc(N(C)c3ccnc(Nc4cccc(S(N)(=O)=O)c4)n3)cc2nn1Cc1ccccc1.Cl.Cl [GW787226],0%,42%,72%,66%,0%,0%,94.7%,67%,7%,0%,2%,55%,0%,0%,39%,0%,60%,2%,4%,0%
COc1ccc(S(=O)(=O)NC2CCN(c3cc(C)nc(Nc4cccc(C#N)c4)n3)CC2)cc1.O=C(O)C(F)(F)F [GSK1653539],0%,0%,0%,8%,0%,0%,0%,0%,0%,0%,0%,3%,0%,0%,0%,17%,0%,0%,0%,0%
Cl.Nc1ncnc2occ(-c3ccc(NC(=O)Nc4cc(C(F)(F)F)ccc4F)cc3)c12 [SB-707548],0%,0%,0%,98%,0%,0%,30%,4%,50%,40%,0%,8%,87%,37%,0%,14%,68%,0%,98.6%,13%
[2H]C([2H])(c1cccc(C(F)(F)F)c1C)n1ccn2c(=O)nc(N3CCOCC3)cc12 [GSK2336394],0%,0%,0%,22%,0%,0%,0%,0%,37%,0%,0%,0%,0%,0%,0%,1%,42%,0%,0%,0%
C[C@@H](Oc1cc(-n2cnc3ccc(NC(=O)NC(C)(C)C)cc32)sc1C(N)=O)c1ccccc1Cl [GSK346294],0%,0%,0%,59%,21%,0%,0%,0%,20%,12%,0%,22%,0%,0%,0%,0%,34%,0%,0%,0%
CC(=O)Nc1ccc(COc2ccc(Nc3ccnc4cc(-c5ccccn5)ccc34)cc2)cc1.Cl [GW440148],0%,0%,4%,0%,15%,0%,29%,88%,46%,12%,0%,23%,0%,0%,0%,13%,0%,0%,0%,0%
COc1ccc(Nc2nccc(N3CCC(NC(=O)Nc4cccc(C(C)=O)c4)C3)n2)cc1 (centres unmarked) [GSK1379731],0%,0%,0%,0%,0%,0%,0%,0%,6%,0%,0%,14%,0%,0%,0%,0%,1%,0%,0%,0%
O=C(NCCCN1CCOCC1)c1cccc(Nc2nccc(Nc3ccc(Oc4ccccc4)cc3)n2)c1 [GW663929],1%,12%,68%,8%,22%,0%,81%,97.5%,25%,19%,0%,64%,10%,34%,33%,23%,0%,0%,19%,0%

# Source: PMC5540273 (PLoS ONE, 2017)
